The campaign covered roughly 5,500 compounds. About 2,000 (36%) were called active. About 18% were inconclusive and are not listed. Cut-off read from the data, not from the text of the source: active = normalized growth mostly below about 0.91 (no sharp cut-off); inconclusive = no clear call, values can overlap the other calls; inactive = mostly above about 0.92. This is one part of the list.
Experiment: chemical genetic growth profiling, strain panel (AID 1159580);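 note: tested at 20 µM; growth read once vehicle control cultures reached saturation at 30 °C; 1 = growth at the plate median or of vehicle wells; lower values mean less growth of the strain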
Conditions: S. cerevisiae deletion strains, growth OD

Measured: normalized growth

CNNC
inactive: locus YAL013W, strain DEP1, active compounds read low 1.01 | locus YAL021C, strain ccr4, active compounds read low 1.01 | locus YAL026C, strain drs2, active compounds read low 1.02 | locus YAL030W, strain snc1, active compounds read low 1.02 | locus YBL061C, strain skt5, active compounds read low 1 | locus YBR009C, strain hhf1, active compounds read low 1.01 | locus YBR021W, strain FUR4, active compounds read low 1.04 | locus YBR023C, strain chs3, active compounds read low 1 | locus YBR171W, strain sec66, active compounds read low 0.995 | locus YBR229C, strain ROT2, active compounds read low 1.01 | locus YBR231C, strain swc5, active compounds read low 1.01 | locus YBR279W, strain paf1, active compounds read low 1.02 | locus YCL011C, strain gbp2, active compounds read low 1.01 | locus YCL016C, strain dcc1, active compounds read low 1.04 | locus YCL029C, strain bik1, active compounds read low 1.01 | locus YCL069W, strain vba3, active compounds read low 1.01 | locus YCR088W, strain abp1, active compounds read low 1.01 | locus YDL005C, strain med2, active compounds read low 0.987 | locus YDL035C, strain GPR1, active compounds read low 1.02 | locus YDL040C, strain nat1, active compounds read low 1 | locus YDL074C, strain BRE1, active compounds read low 1.07 | locus YDL101C, strain DUN1, active compounds read low 1.03 | locus YDL134C, strain PPH21, active compounds read low 1.02 | locus YDL185W, strain tfp1, active compounds read low 1.01 | locus YDL192W, strain arf1, active compounds read low 0.995 | locus YDR001C, strain nth1, active compounds read low 1.02 | locus YDR069C, strain doa4, active compounds read low 1.02 | locus YDR101C, strain arx1, active compounds read low 0.989 | locus YDR137W, strain rgp1, active compounds read low 1.04 | locus YDR150W, strain NUM1, active compounds read low 1 | locus YDR159W, strain sac3, active compounds read low 0.991 | locus YDR162C, strain NBP2, active compounds read low 1.03 | locus YDR195W, strain ref2 0.981 | locus YDR297W, strain sur2, active compounds read low 1 | locus YDR318W, strain mcm21, active compounds read low 0.997 | locus YDR334W, strain swr1, active compounds read low 1.01 | locus YDR335W, strain msn5, active compounds read low 1.01 | locus YDR388W, active compounds read low 0.994 | locus YDR392W, strain spt3, active compounds read low 1.01 | locus YDR502C, strain sam2, active compounds read low 1.01 | locus YEL003W, strain gim4, active compounds read low 1.01 | locus YEL037C, strain rad23, active compounds read low 1.02 | locus YEL061C, strain CIN8 (second series), active compounds read low 1.01 | locus YEL061C, strain CIN8, active compounds read low 1.01 | locus YER015W, strain faa2, active compounds read low 1.01 | locus YER016W, strain bim1, active compounds read low 1.01 | locus YER110C, active compounds read low 0.996 | locus YER111C, strain swi4, active compounds read low 1 | locus YER155C, strain BEM2 (second series), active compounds read low 1.04 | locus YER155C, strain BEM2, active compounds read low 1.03 | locus YER167W, strain BCK2, active compounds read low 1.02 | locus YFR010W, strain ubp6, active compounds read low 0.993 | locus YGL078C, strain dbp3, active compounds read low 1 | locus YGL086W, strain mad1, active compounds read low 1.01 | locus YGL167C, strain pmr1, active compounds read low 0.998 | locus YGL173C, strain kem1, active compounds read low 0.987 | locus YGL227W, strain vid30, active compounds read low 1.01 | locus YGL240W, strain doc1, active compounds read low 0.995 | locus YGL248W, strain PDE1, active compounds read low 1.02 | locus YGL253W, strain hxk2, active compounds read low 1 | locus YGR078C, strain PAC10, active compounds read low 1.04 | locus YGR135W, strain pre9, active compounds read low 1.01 | locus YGR229C, strain SMI1, active compounds read low 1.02 | locus YGR252W, strain gcn5, active compounds read low 0.955 | locus YHR013C, strain ard1, active compounds read low 1.02 | locus YHR027C, strain rpn1, active compounds read low 1.02 | locus YHR030C, strain SLT2, active compounds read low 1.02 | locus YHR079C, strain IRE1 (second series), active compounds read low 1 | locus YHR094C, strain hxt1, active compounds read low 0.998 | locus YHR129C, strain ARP1, active compounds read low 1.02 | locus YHR142W, strain chs7, active compounds read low 1.04 | locus YHR200W, strain rpn10, active compounds read low 1 | locus YIL066C, strain RNR3, active compounds read low 1.01 | locus YIL073C, strain SPO22, active compounds read low 0.998 | locus YIL125W, strain kgd1, active compounds read low 0.99 | locus YIR030C, strain dcg1, active compounds read low 1.01 | locus YJL092W, strain hpr5, active compounds read low 1.03 | locus YJL095W, strain BCK1 (second series), active compounds read low 1.01 | locus YJL095W, strain BCK1, active compounds read low 1.05 | locus YJL115W, strain asf1, active compounds read low 0.994 | locus YJL129C, strain trk1, active compounds read low 1.01 | locus YJL134W, strain LCB3, active compounds read low 1.02 | locus YJL154C, strain vps35, active compounds read low 1.02 | locus YJL164C, strain tpk1, active compounds read low 0.996 | locus YJL166W, strain qcr8, active compounds read low 0.997 | locus YJL168C, strain set2, active compounds read low 1 | locus YJL187C, strain SWE1 (second series), active compounds read low 1.02 | locus YJR043C, strain POL32, active compounds read low 0.998

Reference: PubChem BioAssay AID1159580 (chemical genetic matrix, 2015)
